Data on five compounds can be found in PubChem BioAssay.

Assay [1] in a line: rapamycin-like changes in RPL19A-GFP expression – cell-based, S. cerevisiae, multiplex flow cytometry, primary screen (AID 1862).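 Also: lower values mimic rapamycin by blocking the RPL19A rise seen in DMSO cells.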 Conditions: S. cerevisiae RPL19A-GFP strain, flow cytometry fluorescence, 3 h; at 10 µM; stronger effect = lower value.
The nature of assay [2]: TOR pathway GLN3 branch reporter MEP2-GFP changes – S. cerevisiae, multiplex flow cytometry, primary screen (AID 1867;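 active = GFP response, as percent of the DMSO control, above the screen-wide mean plus 3 SD, about 139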;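 also: median GFP channel fluorescence of barcode-gated MEP2-GFP cells measured by flow cytometry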). Conditions: S. cerevisiae MEP2-GFP strain, 3 h, at 10 µM, stronger effect = higher value, 100% means same as DMSO wells.
Assay [3] is described as follows: TOR pathway RTG branch CIT2 reporter changes – S. cerevisiae, GFP fusion, multiplex flow cytometry, primary screen (AID 1870;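 active = percent response above a set limit, the screen-wide mean plus 3 SD, cut at about 130% in these data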;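 also: barcoded CIT2-GFP strain pooled with four other GFP strains with rapamycin as positive control; median GFP fluorescence per well over plate mean of DMSO wells so 100% = DMSO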). Conditions: S. cerevisiae CIT2-GFP expression, 3 h, at 10 µM, stronger effect = higher value.
The nature of assay [4]: TOR pathway LAP4-GFP level changes – S. cerevisiae, multiplex flow cytometry, primary screen (AID 1873;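 active = GFP signal, as percent of the solvent control, above the screen mean plus 3 SD, about 149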). Conditions: S. cerevisiae LAP4-GFP expression, 3 h, at 10 µM, stronger effect = higher value.
Assay [5] is described as follows: yeast AGP1-GFP level changes, GLN3 branch – cell-based, multiplex flow cytometry, S. cerevisiae, primary screen (AID 1887;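 active = GFP signal above the screen-wide mean plus 3 SD, that is over about 124.5% of the solvent control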;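 also: AGP1-GFP fusion strain of S. cerevisiae within a five-strain barcoded multiplex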). Conditions: 3 h, at 10 µM, stronger effect = higher value.
A short description of assay [6]: reduced mouse 2C T cell binding to pMHC/ICAM-1 vesicles – MLPCN validation set, flow cytometry, LFA-1/ICAM-1 modulator project, pilot screen (AID 2523;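 active = response below a set limit, under 55% cells CD8-positive and vesicle-bound, and CD8 cells' 90th-percentile brightness under 279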;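 as to vesicle binding response: mean PE anti-B7-1 fluorescence of CD8+ cells relative to row control; 100% = QL9-loaded vesicles with DMSO vehicle in the same plate row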). Conditions: 2C mouse CD8+ T cells, at 7 µM, stronger effect = lower value; double positive events: measured here: CD8+/vesicle+ event percentage.
The target in assay [7] is Integrin beta-1 (Homo sapiens) + Integrin alpha-4 (Homo sapiens) (UniProt P13612+P05556). Description: alpha4beta1 integrin LIBS antibody binding reduction – U937 cells, HUTS-21 mAb, flow cytometry, validation set, VLA-4 allosteric modulator project, pilot screen (AID 2674;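 active = inhibition above 50%, about 3 SD of the validation set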;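 also: antibody binding induced by the VLA-4 ligand LDV present at three times its Kd; 0% = LDV ligand with antibody and no compound and 100% = antibody without LDV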). Conditions: HUTS-21 LIBS mAb binding, at 6.7 µM, stronger effect = higher value, binding induced by LDV ligand.

Assay [8] can be described thus: calorie-restriction mimetic ROS inhibitors, yeast – validation compound set, pilot screen (AID 2706;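 active = superoxide response below 65% of plate, a cut near 3 SD across the whole screen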;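 also: yeast exposed to compound for one week at 30 degrees C before staining; 100% = mean of all compound wells on the same plate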). Conditions: S. cerevisiae aging, superoxide DHE fluorescence; at 10 µM, stronger effect = lower value.
Assay [9] has as its target AP-2 complex subunit beta (Homo sapiens) (UniProt P63010). Description: beta-arrestin/AP2 interaction blockers – biochemical, validation set, GST-AP2 beads, flow cytometry, pilot screen (AID 504541;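 active = inhibition above 54%, about 3 SD of non-fluorescent compounds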;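 also: AP2 carries R879A mutation and is captured from E. coli lysate; bead-bound FITC arrestin peptide fluorescence measuring arrestin peptide binding to AP2; 0% = DMSO wells and 100% = excess unlabeled arrestin peptide control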). Conditions: FITC arrestin peptide, at 10 µM, stronger effect = higher value, AP2 beta2 appendage fragment, R879A mutant.
A short description of assay [10]: cytosolic pH regulators acting via V-ATPase – S. cerevisiae, pHLuorin, HTS validation (AID 504600; in the data active = response above about 15%;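 also: plate controls were DMSO for no effect and reference compound for full effect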). Conditions: V-ATPase proton transport, at 10 µM, stronger effect = higher value.
Assay [11] deals with anti-desmoglein-3 scFv antibody binding to human DSG3. Nature of the assay: blockers of pathogenic pemphigus antibody–desmoglein-3 binding – biochemical, validation compound set, bead-based, flow cytometry, pilot screen (AID 588368;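 active = binding below the plate cutoff, the plate median minus 3 SD, with a reading above zero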;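 also: signal is the median channel fluorescence of bead-bound GFP antibody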). Conditions: Protein G beads, DSG3-Fc, scFv-GFP binding, at 10 µM, stronger effect = lower value.
Assay [12] can be described thus: Nile Red efflux blockade in pump-expressing yeast – validation compound set, multiplex, phenotypic, pilot screen (AID 588506;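 active = efflux inhibition above 0.42, the validation set average plus 4 SD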;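 also: Nile Red retained in cells so higher fluorescence means more efflux inhibition; 0 = negative control wells and 1 = enniatin B 25 µM full block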). Conditions: S. cerevisiae pump-expressing triplex, Nile Red efflux flow cytometry; at 10 µM; stronger effect = higher value; the pumps come from Candida albicans.
Assay [13] has as its target ATP-binding cassette sub-family B member 6 (Homo sapiens) (UniProt Q9NP58). Nature of the assay: blockers of ABCB6-driven porphyrin uptake – K562-ABCB6 cells, flow cytometry, validation set, pilot screen (AID 588550;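 active = inhibition above the screen-wide mean plus 3 SD, about 51%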;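 also: 0% = DMSO wells and 100% = benzethonium chloride 70 µM positive control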). Conditions: K562-ABCB6 porphyrin accumulation, 1 h, at 10 µM, stronger effect = higher value.
The nature of assay [14]: AML differentiation inducers, ER-HoxA9 marrow cells – cell-based, GFP/MAC1 double positive, flow cytometry, validation set, primary screen (AID 588685;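 active = differentiation response of at least 50%, scaled between solvent and reference control, from cells with both markers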;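 also: compound exposure lasts four days before antibody staining and flow analysis; 0% = DMSO wells and 100% = 5 µM fulvestrant positive control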). Conditions: stronger effect = higher value, normalized: vehicle 0, fulvestrant 100.
Assay [15] addresses Beta-adrenergic receptor kinase 1 (Homo sapiens) (UniProt P25098). Nature of the assay: GRK2 binders displacing RNA aptamer, biochemical, validation, human GRK2, bead flow cytometry (AID 488806;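 active = aptamer binding inhibition above 30%, about 3 SD of noise from non-fluorescent compounds; inactive = inhibition at or below 30%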). Conditions: bead-bound GRK2, FAM-aptamer displacement, at 10 µM, stronger effect = higher value.
Assay [16] addresses Beta-2 adrenergic receptor (Homo sapiens) (UniProt P07550). Nature of the assay: agonist-induced loss of surface beta2AR – cell-based, FAP fluorogen, flow cytometry, validation set, pilot screen (AID 504459;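 active = percent response above 42, roughly 3 SD of non-fluorescent test compounds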;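 also: agonist-driven loss of surface beta2AR via internalization measured by FAP dye flow cytometry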). Conditions: Am2.2-beta2AR cells, at 10 µM, stronger effect = higher value.

Inconclusive results are not listed. Active and inactive are the calls of the source. Rule as the data show it, unless noted: active = percent of DMSO control GFP below about 86%; inactive = the rest, inconclusive results apart.

Chain of Beta-adrenergic receptor kinase 1 (Homo sapiens) (P25098 whole entry, looked up): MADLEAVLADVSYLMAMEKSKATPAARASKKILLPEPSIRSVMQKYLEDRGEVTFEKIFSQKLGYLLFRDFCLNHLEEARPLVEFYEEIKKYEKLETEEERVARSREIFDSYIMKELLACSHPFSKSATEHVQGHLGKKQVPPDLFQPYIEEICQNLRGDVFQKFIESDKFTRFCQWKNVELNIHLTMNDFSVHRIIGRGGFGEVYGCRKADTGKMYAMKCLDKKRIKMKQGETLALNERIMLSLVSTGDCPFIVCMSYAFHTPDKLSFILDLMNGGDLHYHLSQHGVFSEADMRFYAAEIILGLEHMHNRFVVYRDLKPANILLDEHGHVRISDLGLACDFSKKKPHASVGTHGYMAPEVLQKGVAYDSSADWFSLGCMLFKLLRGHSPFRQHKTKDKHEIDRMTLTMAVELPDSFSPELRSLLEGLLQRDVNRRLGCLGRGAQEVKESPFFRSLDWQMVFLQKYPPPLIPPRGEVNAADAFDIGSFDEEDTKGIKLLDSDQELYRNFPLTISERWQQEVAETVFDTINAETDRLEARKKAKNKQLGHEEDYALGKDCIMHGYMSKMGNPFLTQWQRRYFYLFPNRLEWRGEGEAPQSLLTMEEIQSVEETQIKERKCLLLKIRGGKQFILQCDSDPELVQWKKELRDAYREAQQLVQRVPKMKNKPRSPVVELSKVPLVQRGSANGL
Chain of Integrin beta-1 (Homo sapiens) + Integrin alpha-4 (Homo sapiens) (P05556 whole entry, looked up): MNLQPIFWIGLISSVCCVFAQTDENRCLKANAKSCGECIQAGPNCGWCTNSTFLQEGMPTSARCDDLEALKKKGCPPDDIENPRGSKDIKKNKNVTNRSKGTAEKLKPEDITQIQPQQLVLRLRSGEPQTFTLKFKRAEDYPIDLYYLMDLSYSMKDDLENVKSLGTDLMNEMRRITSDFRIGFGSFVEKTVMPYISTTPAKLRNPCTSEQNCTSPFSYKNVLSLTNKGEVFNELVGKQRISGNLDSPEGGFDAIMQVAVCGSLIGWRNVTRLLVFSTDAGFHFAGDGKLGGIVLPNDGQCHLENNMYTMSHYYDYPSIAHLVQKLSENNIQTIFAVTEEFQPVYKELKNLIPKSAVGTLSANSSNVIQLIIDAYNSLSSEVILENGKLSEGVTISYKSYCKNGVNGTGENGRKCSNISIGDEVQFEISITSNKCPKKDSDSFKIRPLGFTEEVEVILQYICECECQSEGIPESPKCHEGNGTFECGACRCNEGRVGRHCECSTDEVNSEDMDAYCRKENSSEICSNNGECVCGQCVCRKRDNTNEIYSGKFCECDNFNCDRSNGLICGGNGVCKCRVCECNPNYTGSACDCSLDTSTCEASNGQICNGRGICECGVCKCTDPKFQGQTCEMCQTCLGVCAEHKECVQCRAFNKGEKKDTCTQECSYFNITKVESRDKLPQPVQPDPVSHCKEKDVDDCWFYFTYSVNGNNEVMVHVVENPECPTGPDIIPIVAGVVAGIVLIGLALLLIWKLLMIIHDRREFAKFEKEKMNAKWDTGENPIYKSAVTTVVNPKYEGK
Chain of Integrin beta-1 (Homo sapiens) + Integrin alpha-4 (Homo sapiens) (P13612 whole entry, looked up): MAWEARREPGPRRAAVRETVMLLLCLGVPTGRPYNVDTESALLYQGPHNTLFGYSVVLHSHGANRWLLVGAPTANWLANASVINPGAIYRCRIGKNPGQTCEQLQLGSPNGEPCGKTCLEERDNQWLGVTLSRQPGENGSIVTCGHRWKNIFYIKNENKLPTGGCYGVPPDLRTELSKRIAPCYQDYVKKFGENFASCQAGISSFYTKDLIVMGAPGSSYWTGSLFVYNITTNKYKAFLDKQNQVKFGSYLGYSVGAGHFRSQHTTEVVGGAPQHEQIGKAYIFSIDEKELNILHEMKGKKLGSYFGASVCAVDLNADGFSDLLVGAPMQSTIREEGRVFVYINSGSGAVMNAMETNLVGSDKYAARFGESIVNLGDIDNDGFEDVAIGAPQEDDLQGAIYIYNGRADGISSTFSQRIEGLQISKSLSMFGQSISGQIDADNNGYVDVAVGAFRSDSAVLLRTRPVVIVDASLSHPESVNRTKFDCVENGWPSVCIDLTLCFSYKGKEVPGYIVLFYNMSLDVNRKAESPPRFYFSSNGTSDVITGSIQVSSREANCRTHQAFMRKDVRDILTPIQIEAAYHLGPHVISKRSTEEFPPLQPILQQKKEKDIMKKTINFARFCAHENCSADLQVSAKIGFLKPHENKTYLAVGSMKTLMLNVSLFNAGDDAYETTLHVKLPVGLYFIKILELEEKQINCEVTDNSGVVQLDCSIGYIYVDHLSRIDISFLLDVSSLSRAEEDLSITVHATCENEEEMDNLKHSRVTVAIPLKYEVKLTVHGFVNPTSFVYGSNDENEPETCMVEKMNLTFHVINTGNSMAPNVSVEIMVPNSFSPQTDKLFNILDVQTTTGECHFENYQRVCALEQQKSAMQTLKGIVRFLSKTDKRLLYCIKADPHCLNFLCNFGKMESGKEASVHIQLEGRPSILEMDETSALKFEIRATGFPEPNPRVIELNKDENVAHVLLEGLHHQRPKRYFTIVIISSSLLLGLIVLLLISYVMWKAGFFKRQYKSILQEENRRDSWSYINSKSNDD
Chain of AP-2 complex subunit beta (Homo sapiens) (P63010 whole entry, looked up, the tested form may be a part, one chain of several): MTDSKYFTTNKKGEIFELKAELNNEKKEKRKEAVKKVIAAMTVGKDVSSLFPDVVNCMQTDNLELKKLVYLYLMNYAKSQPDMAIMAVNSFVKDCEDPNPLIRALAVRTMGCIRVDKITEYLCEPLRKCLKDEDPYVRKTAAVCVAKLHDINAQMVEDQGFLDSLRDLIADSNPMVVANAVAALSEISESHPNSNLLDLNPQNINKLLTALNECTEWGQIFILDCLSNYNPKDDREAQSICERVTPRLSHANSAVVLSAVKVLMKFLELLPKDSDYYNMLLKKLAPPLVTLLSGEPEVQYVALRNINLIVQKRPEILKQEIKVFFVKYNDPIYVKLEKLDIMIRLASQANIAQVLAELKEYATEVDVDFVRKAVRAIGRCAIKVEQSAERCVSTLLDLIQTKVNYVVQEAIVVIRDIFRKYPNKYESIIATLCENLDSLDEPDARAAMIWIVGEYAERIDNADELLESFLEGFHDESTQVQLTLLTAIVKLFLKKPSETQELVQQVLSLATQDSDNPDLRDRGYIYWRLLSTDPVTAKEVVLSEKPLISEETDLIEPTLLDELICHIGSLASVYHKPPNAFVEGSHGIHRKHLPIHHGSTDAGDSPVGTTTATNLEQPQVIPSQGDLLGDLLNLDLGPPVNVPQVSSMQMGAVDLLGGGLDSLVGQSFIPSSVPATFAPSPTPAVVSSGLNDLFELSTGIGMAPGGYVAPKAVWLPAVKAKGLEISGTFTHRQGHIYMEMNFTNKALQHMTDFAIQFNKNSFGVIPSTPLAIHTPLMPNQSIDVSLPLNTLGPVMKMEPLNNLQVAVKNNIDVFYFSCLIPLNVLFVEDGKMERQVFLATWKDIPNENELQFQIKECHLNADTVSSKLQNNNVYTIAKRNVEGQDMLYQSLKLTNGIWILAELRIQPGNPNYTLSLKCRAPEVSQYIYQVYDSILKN
Chain of ATP-binding cassette sub-family B member 6 (Homo sapiens) (Q9NP58 whole entry, looked up): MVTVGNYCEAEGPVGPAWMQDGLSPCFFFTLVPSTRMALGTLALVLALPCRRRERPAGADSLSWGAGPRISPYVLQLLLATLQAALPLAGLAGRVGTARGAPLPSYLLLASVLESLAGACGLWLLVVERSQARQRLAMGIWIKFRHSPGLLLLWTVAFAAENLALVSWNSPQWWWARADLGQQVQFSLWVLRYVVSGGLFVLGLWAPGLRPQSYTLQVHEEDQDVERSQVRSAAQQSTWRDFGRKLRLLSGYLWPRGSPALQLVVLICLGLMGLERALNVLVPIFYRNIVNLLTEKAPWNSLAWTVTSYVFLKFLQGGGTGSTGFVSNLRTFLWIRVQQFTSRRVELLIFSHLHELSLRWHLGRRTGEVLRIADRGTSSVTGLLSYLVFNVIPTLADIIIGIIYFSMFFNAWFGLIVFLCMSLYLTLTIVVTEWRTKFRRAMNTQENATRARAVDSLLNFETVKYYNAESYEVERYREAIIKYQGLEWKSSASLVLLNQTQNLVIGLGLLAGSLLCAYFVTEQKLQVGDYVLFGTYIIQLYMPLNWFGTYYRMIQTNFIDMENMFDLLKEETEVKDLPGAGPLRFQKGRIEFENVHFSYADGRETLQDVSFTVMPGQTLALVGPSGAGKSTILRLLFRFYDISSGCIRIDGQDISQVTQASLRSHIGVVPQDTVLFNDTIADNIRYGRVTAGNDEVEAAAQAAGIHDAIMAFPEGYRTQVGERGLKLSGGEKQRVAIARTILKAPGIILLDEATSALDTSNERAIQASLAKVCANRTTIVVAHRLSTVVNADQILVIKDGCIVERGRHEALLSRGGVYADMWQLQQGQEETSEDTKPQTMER
Chain of Beta-2 adrenergic receptor (Homo sapiens) (P07550 whole entry, looked up): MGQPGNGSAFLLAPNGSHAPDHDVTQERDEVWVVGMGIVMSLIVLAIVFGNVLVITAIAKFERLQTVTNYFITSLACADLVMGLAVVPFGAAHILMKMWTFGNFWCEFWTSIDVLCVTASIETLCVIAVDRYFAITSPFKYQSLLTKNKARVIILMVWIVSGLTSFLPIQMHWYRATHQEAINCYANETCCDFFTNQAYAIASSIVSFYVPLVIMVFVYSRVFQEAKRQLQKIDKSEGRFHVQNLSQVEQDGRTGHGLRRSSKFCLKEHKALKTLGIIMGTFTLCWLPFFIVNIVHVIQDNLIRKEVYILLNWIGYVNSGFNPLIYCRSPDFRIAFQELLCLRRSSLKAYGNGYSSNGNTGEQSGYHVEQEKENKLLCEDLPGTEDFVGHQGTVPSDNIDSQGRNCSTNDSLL

On to `CNC[C@H](O)c1ccc(O)c(O)c1`, for which, in assay [1], the percent of DMSO control GFP is 107% (inactive). Moreover, the GFP response vs DMSO is 95.9% (inactive) in assay [2] and 97.4% (inactive) in assay [4]. The percent response of DMSO control in assay [3] was 107% (inactive). In addition, in [5], the GFP response, % of DMSO is 103% (inactive). In assay [6], this compound gave a double positive events of 43.9%. For the same compound, the vesicle binding response in [6] was 162% (inactive). Besides, the inhibition in [7] is -25.4% (inactive); in [9] it was 2.4% (inactive); in [13] it was 9% (inactive). Moreover, the superoxide response (% of plate) in [8] was 108% (inactive). Moreover, the response in assay [10] was 2.95% (inactive). For the same compound, the binding (% of control) in [11] was 103% (inactive). In addition, the efflux inhibition (fraction of control) in [12] was -0.24 (inactive). For the same compound, the differentiation response in assay [14] is -8.27% (inactive).

As to `COc1ccc(CCN(C)CCCC(C#N)(c2ccc(OC)c(OC)c2)C(C)C)cc1OC` (configuration not stated), the percent of DMSO control GFP in assay [1] is 105% (inactive). In addition, the GFP response vs DMSO is 104% (inactive) in [2] and 95.4% (inactive) in assay [4]. The percent response of DMSO control in assay [3] is 98.8% (inactive). Moreover, in assay [5], the GFP response, % of DMSO was 99.7% (inactive). For the same compound, the double positive events in assay [6] came out at 63.8%. In addition, the vesicle binding response in assay [6] is 183% (inactive). Besides, the inhibition in assay [7] was 2.56% (inactive); in assay [9], 53.9% (inactive); in assay [13], 2% (inactive). The superoxide response (% of plate) in [8] is 101% (inactive). For the same compound, the aptamer binding inhibition in [15] is -1% (inactive). Besides, in assay [10], the response was 1.25% (inactive). Further, in [11], the binding (% of control) was 102% (inactive). Further, the differentiation response in [14] is 24% (inactive).

As to `C[C@]12CC[C@@H]3c4cc(O)c(O)cc4CC[C@H]3[C@@H]1CC[C@@H]2O`, the percent of DMSO control GFP in assay [1] was 98.8% (inactive). Further, the GFP response vs DMSO in assay [2] is 98.3% (inactive); in [4], 81.5% (inactive). For the same compound, the percent response of DMSO control in assay [3] was 95.4% (inactive). In assay [5], the GFP response, % of DMSO is 90% (inactive). In assay [6], the double positive events turned out to be 65.9%. Moreover, the vesicle binding response in assay [6] was 236% (inactive). Further, the inhibition is 16.1% (inactive) in assay [7], 2.25% (inactive) in assay [9] and 5% (inactive) in [13]. Moreover, the aptamer binding inhibition in assay [15] was 3% (inactive). The response in assay [16] is 0.11% (inactive); in [10] it was -0.25% (inactive). Besides, the binding (% of control) in [11] is 96.1% (inactive). Besides, the efflux inhibition (fraction of control) in [12] was 0.49 (active). Moreover, the differentiation response in [14] is 8.06% (inactive).

For the compound `O=C1OC(=O)C2C1[C@@H]1CC[C@H]2O1` (some centres not stated), in [1], the percent of DMSO control GFP was 96.6% (inactive). The GFP response vs DMSO in [2] was 103% (inactive); in [4] it was 72.6% (inactive). For the same compound, the percent response of DMSO control in assay [3] was 118% (inactive). This compound also displayed a double positive events in [6] of 60.8%. In assay [6], the vesicle binding response is 195% (inactive). The inhibition in [7] is -8.09% (inactive); in [9] it was -1.78% (inactive); in assay [13] it was 7% (inactive). For the same compound, the superoxide response (% of plate) in assay [8] was 94.4% (inactive). Besides, the aptamer binding inhibition in [15] was 3% (inactive). In addition, the response in assay [16] was -8.34% (inactive); in assay [10], -0.92% (inactive). In addition, the binding (% of control) in assay [11] is 107% (inactive). The efflux inhibition (fraction of control) in assay [12] was -0.24 (inactive). In addition, in assay [14], the differentiation response was -0.82% (inactive).

Turning to `Clc1ccc(Cn2c(CN3CCCC3)nc3ccccc32)cc1`, the percent of DMSO control GFP in [1] was 100% (inactive). Besides, the GFP response vs DMSO was 104% (inactive) in assay [2] and 100% (inactive) in [4]. Further, the percent response of DMSO control in [3] is 107% (inactive). Besides, the GFP response, % of DMSO in assay [5] is 102% (inactive). For the same compound, the double positive events in assay [6] was 56.4%. Moreover, in assay [6], the vesicle binding response is 98% (inactive). Further, in [8], the superoxide response (% of plate) is 105% (inactive). Besides, the aptamer binding inhibition in assay [15] was -1% (inactive). In addition, the inhibition in assay [9] was 1.97% (inactive); in [13], 4% (inactive). Further, the response in assay [10] is -2.91% (inactive). Further, the binding (% of control) in assay [11] is 102% (inactive). For the same compound, in assay [12], the efflux inhibition (fraction of control) is -0.43 (inactive). Besides, in assay [14], the differentiation response was -22.8% (inactive).
